Measurements: PubChem BioAssay (NCI)
Compounds without any hit were thinned out: in the full panel of roughly 83,000, 20% have a hit.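 Results are percent growth after 48 hours of single-concentration exposure. 100 means growth as in untreated cells, lower positive values show inhibition; negative values down to -100 show cell death.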 Calls of active or inactive are those of the source. The calls were made as follows: active = growth percent below 10; inactive = the rest.

Assays:
Assay in all cases: NCI-60 one-dose screen, 48 h (100 = growth as untreated, 0 = no growth, -100 = all killed)
Details in all cases: 10 µM unless noted
RPMI-8226 leukemia = system: RPMI-8226 leukemia
OVCAR-8 ovarian = system: OVCAR-8 ovarian
OVCAR-5 ovarian = system: OVCAR-5 ovarian
OVCAR-4 ovarian = system: OVCAR-4 ovarian
SK-OV-3 ovarian = system: SK-OV-3 ovarian
IGROV1 ovarian = system: IGROV1 ovarian
OVCAR-3 ovarian = system: OVCAR-3 ovarian
HS 578T breast = system: HS 578T breast
T-47D breast = system: T-47D breast
NCI/ADR-RES ovarian = system: NCI/ADR-RES ovarian

Measured: growth

COc1ccc([C@H]2[C@@H](F)C(=O)N2c2cc(OC)c(OC)c(OC)c2)cc1F
inactive: RPMI-8226 leukemia 15.3% | OVCAR-8 ovarian 13.7% | OVCAR-5 ovarian 43.6% | OVCAR-4 ovarian 54.9% | SK-OV-3 ovarian 33.4% | IGROV1 ovarian 31.9% | HS 578T breast 25.5% | T-47D breast 74.9%
active: OVCAR-3 ovarian -4.18%

Cc1ccc2nc3nc4ccc[nH]c4cc3c2c1
inactive: RPMI-8226 leukemia 49.3% | OVCAR-8 ovarian 99.7% | OVCAR-5 ovarian 90.9% | OVCAR-4 ovarian 65.8% | SK-OV-3 ovarian 89.2% | IGROV1 ovarian 68.2% | OVCAR-3 ovarian 77.6% | NCI/ADR-RES ovarian 99.9% | T-47D breast 10.3%

O=C1NC(c2ccc(F)cc2)N=C2C(c3ccccc3)=NOC12 (stereo unspecified)
inactive: RPMI-8226 leukemia 107% | OVCAR-8 ovarian 106% | OVCAR-5 ovarian 108% | OVCAR-4 ovarian 105% | SK-OV-3 ovarian 106% | IGROV1 ovarian 108% | OVCAR-3 ovarian 109% | NCI/ADR-RES ovarian 112% | T-47D breast 104%

NC(=O)c1ccc(C2C3=C(CCCC3=O)OC3=C2C(=O)c2ccccc2C3=O)cc1 (stereo unspecified)
inactive: RPMI-8226 leukemia 18.6% | OVCAR-5 ovarian 96.4% | SK-OV-3 ovarian 104% | NCI/ADR-RES ovarian 79.8%
active: OVCAR-8 ovarian -1.42% | OVCAR-4 ovarian -12.8% | IGROV1 ovarian 8.86% | OVCAR-3 ovarian -20.4% | T-47D breast -1.02%

C/C(=C\c1cnc(C)s1)[C@@H]1C[C@@H]2O[C@@H]2CCC[C@H](C)[C@H](O)[C@@H](C)C(=O)C(C)(C)[C@@H](O)CC(=O)O1
active: OVCAR-3 ovarian 2.54% | NCI/ADR-RES ovarian 6.61%
inactive: RPMI-8226 leukemia 23.2% | OVCAR-8 ovarian 48% | OVCAR-5 ovarian 38.9% | OVCAR-4 ovarian 52.5% | SK-OV-3 ovarian 24.4% | IGROV1 ovarian 38.7% | T-47D breast 33.6%

COc1ccc(/C=C/C(=O)C(CC2CCC2)C(=O)/C=C/c2ccc(OC)c(OC)c2)cc1OC
inactive: OVCAR-4 ovarian 35.2% | SK-OV-3 ovarian 16.2%
active: RPMI-8226 leukemia -7.68% | OVCAR-8 ovarian 3.28% | OVCAR-5 ovarian -12.9% | IGROV1 ovarian -17.1% | OVCAR-3 ovarian -33.2% | NCI/ADR-RES ovarian 3.14% | T-47D breast -5.5%

O=C(NC[C@H](O)CN1CCc2ccccc2C1)c1cc(NC2COC2)ncn1
inactive: RPMI-8226 leukemia 107% | OVCAR-8 ovarian 97.3% | OVCAR-5 ovarian 96.4% | OVCAR-4 ovarian 91.5% | SK-OV-3 ovarian 107% | IGROV1 ovarian 76.9% | OVCAR-3 ovarian 104% | NCI/ADR-RES ovarian 98.4% | T-47D breast 83.4%

CC(=O)OC[C@]12CC[C@@H](c3cn(Cc4ccc(Cn5cc([C@@H]6CC[C@]7(COC(C)=O)CC[C@]8(C)[C@H](CC[C@@H]9[C@@]%10(C)CC[C@H](OC(C)=O)C(C)(C)[C@@H]%10CC[C@]98C)[C@@H]67)nn5)cc4)nn3)[C@@H]1[C@H]1CC[C@@H]3[C@@]4(C)CC[C@H](OC(C)=O)C(C)(C)[C@@H]4CC[C@@]3(C)[C@]1(C)CC2
inactive: RPMI-8226 leukemia 108% | OVCAR-8 ovarian 92% | OVCAR-5 ovarian 102% | OVCAR-4 ovarian 109% | SK-OV-3 ovarian 100% | IGROV1 ovarian 105% | OVCAR-3 ovarian 97.4% | NCI/ADR-RES ovarian 102% | T-47D breast 87.1%

COc1cc(C(C)c2ccc3c(ccn3C)c2)cc(OC)c1OC (stereo unspecified)
active: OVCAR-3 ovarian -16.4%
inactive: RPMI-8226 leukemia 15.8% | OVCAR-8 ovarian 11.5% | OVCAR-5 ovarian 63.1% | OVCAR-4 ovarian 37.5% | SK-OV-3 ovarian 17.7% | IGROV1 ovarian 18.8% | HS 578T breast 35.1% | T-47D breast 57.3%

C=C(C)[C@@H]1CC[C@]2(C(=O)O)CC[C@]3(C)[C@H](CC[C@@H]4[C@@]5(C)C[C@@H](CC#Cc6ccccc6)C(=O)C(C)(C)[C@@H]5CC[C@]43C)[C@@H]12
inactive: RPMI-8226 leukemia 15.3% | OVCAR-8 ovarian 26.5% | OVCAR-5 ovarian 65.4% | OVCAR-4 ovarian 41.3% | SK-OV-3 ovarian 42.9% | IGROV1 ovarian 61.1% | OVCAR-3 ovarian 17.9% | NCI/ADR-RES ovarian 42.1% | T-47D breast 22.5%

CC1CCN(CCCCCOc2ccc3oc4ccccc4c(=O)c3c2)CC1
inactive: RPMI-8226 leukemia 60.1% | OVCAR-8 ovarian 81% | OVCAR-5 ovarian 88.4% | OVCAR-4 ovarian 77.3% | SK-OV-3 ovarian 93.9% | IGROV1 ovarian 68.9% | OVCAR-3 ovarian 87.6% | HS 578T breast 70.3% | T-47D breast 67.6%

O=C(O)C(C(=O)O)c1cccc2ccccc12
inactive: RPMI-8226 leukemia 109% | OVCAR-8 ovarian 101% | OVCAR-5 ovarian 110% | OVCAR-4 ovarian 100% | SK-OV-3 ovarian 101% | IGROV1 ovarian 111% | OVCAR-3 ovarian 112% | HS 578T breast 102% | T-47D breast 92.7%

Nc1c(C(=O)Nc2cccc3ccccc23)sc2nc3c(cc12)CCCCCC3
active: OVCAR-3 ovarian -36.8%
inactive: RPMI-8226 leukemia 30.4% | OVCAR-8 ovarian 19.8% | OVCAR-5 ovarian 49.3% | OVCAR-4 ovarian 59% | SK-OV-3 ovarian 25.7% | IGROV1 ovarian 44.8% | NCI/ADR-RES ovarian 20.6% | T-47D breast 36.5%

CSc1nc(-c2ccco2)c2c(N)[nH]nc2n1
inactive: RPMI-8226 leukemia 109% | OVCAR-8 ovarian 108% | OVCAR-5 ovarian 109% | OVCAR-4 ovarian 109% | SK-OV-3 ovarian 98.6% | IGROV1 ovarian 109% | OVCAR-3 ovarian 116% | NCI/ADR-RES ovarian 103% | T-47D breast 75.7%

C#C[C@@]1(O)[C@@H](CO)O[C@@H](n2cc(I)c3c(N)ncnc32)[C@@H]1O
inactive: OVCAR-5 ovarian 20.6% | OVCAR-4 ovarian 20.4%
active: RPMI-8226 leukemia 5.83% | OVCAR-8 ovarian -19.4% | SK-OV-3 ovarian -28.3% | IGROV1 ovarian -34.9% | OVCAR-3 ovarian -17.8% | NCI/ADR-RES ovarian -4.5% | T-47D breast -21.1%

Cc1nc(C)c(C)nc1C
inactive: RPMI-8226 leukemia 104% | OVCAR-8 ovarian 91.8% | OVCAR-5 ovarian 115% | OVCAR-4 ovarian 114% | SK-OV-3 ovarian 96.5% | IGROV1 ovarian 108% | OVCAR-3 ovarian 109% | HS 578T breast 85.6% | T-47D breast 92.5%

CN(C)CCCn1c2c(c3cc(-c4cccc(S(N)(=O)=O)c4)ccc3c1=O)C(=O)c1ccccc1-2
inactive: RPMI-8226 leukemia 70.3% | OVCAR-8 ovarian 56% | OVCAR-5 ovarian 97.7% | OVCAR-4 ovarian 82.3% | SK-OV-3 ovarian 67.8% | IGROV1 ovarian 66.7% | OVCAR-3 ovarian 87.8% | NCI/ADR-RES ovarian 70.6% | T-47D breast 74.7%

COCCOCCOCc1n(Cc2ccc3ccccc3n2)c2ccccc2[n+]1Cc1ccc2ccccc2n1
inactive: OVCAR-8 ovarian 19.9% | OVCAR-5 ovarian 40.6% | OVCAR-4 ovarian 15.4% | SK-OV-3 ovarian 21.3% | IGROV1 ovarian 20.2% | NCI/ADR-RES ovarian 102%
active: RPMI-8226 leukemia 1.07% | OVCAR-3 ovarian 7.54% | T-47D breast -4.32%

COc1cc(F)c(-c2nc3c(C)cccc3n2Cc2c(F)cccc2F)c(F)c1
inactive: RPMI-8226 leukemia 68.2% | OVCAR-8 ovarian 90.5% | OVCAR-5 ovarian 94.6% | OVCAR-4 ovarian 77.6% | SK-OV-3 ovarian 90.5% | IGROV1 ovarian 69.4% | OVCAR-3 ovarian 96.2% | T-47D breast 71.4%

COc1ccc2nc(-c3ccc(Cl)cc3)cc(-c3nnc(SCC(=O)Nc4ccc(/C(C)=N\O)cc4)o3)c2c1
active: OVCAR-8 ovarian 0.357% | OVCAR-4 ovarian -56.1%
inactive: RPMI-8226 leukemia 18.4% | OVCAR-5 ovarian 81.1% | SK-OV-3 ovarian 87.5% | IGROV1 ovarian 60.2% | OVCAR-3 ovarian 36.8% | HS 578T breast 64.8% | T-47D breast 41.7%

COc1cc(/C=C/C(=O)/C=C/c2cc3ccc(Cl)cc3n(Cc3ccccc3)c2=O)ccc1O
inactive: OVCAR-5 ovarian 19.4% | OVCAR-4 ovarian 25.8% | SK-OV-3 ovarian 37.3% | NCI/ADR-RES ovarian 15%
active: RPMI-8226 leukemia -18.8% | OVCAR-8 ovarian 5.61% | IGROV1 ovarian 3.2% | OVCAR-3 ovarian -46.4% | T-47D breast 2.39%

COc1ccc2c(c1)Oc1nc(N)c(C#N)c(N)c1C2Sc1ccc(SC)cc1 (stereo unspecified)
inactive: OVCAR-8 ovarian 21.2% | OVCAR-5 ovarian 112% | OVCAR-4 ovarian 37.2% | SK-OV-3 ovarian 94.4% | NCI/ADR-RES ovarian 62.9%
active: RPMI-8226 leukemia 2.48% | IGROV1 ovarian 0.493% | OVCAR-3 ovarian -63.3% | T-47D breast -7.13%

O=C(O)c1cn(C2CC2)c2cc(N3CCN(C(=O)CSc4nnc(-c5ccc(Cl)cc5)n4-c4ccccc4)CC3)c(F)cc2c1=O
inactive: RPMI-8226 leukemia 102% | OVCAR-8 ovarian 102% | OVCAR-5 ovarian 121% | OVCAR-4 ovarian 110% | SK-OV-3 ovarian 79.8% | IGROV1 ovarian 107% | OVCAR-3 ovarian 110% | HS 578T breast 101% | T-47D breast 77.9%

COc1ccc(C(=S)c2cc(OC)c(OC)c(OC)c2)cc1OC(=O)CCl
inactive: RPMI-8226 leukemia 26.9% | OVCAR-8 ovarian 14.4% | OVCAR-5 ovarian 66.9% | OVCAR-4 ovarian 52.9% | SK-OV-3 ovarian 25.3% | IGROV1 ovarian 24.4% | HS 578T breast 37.8% | T-47D breast 62.6%
active: OVCAR-3 ovarian 8.17%

COC(=O)c1ccc2c(c1)n(Cc1ccc3ccccc3c1)c[n+]2Cc1ccc2ccccc2c1
inactive: OVCAR-8 ovarian 52.9% | OVCAR-5 ovarian 55.6% | OVCAR-4 ovarian 35.5% | SK-OV-3 ovarian 75.5% | OVCAR-3 ovarian 15.6% | NCI/ADR-RES ovarian 101%
active: RPMI-8226 leukemia -5.06% | IGROV1 ovarian 4.97% | T-47D breast 0.0638%

CN(C)C1=NCCN1
inactive: RPMI-8226 leukemia 95.2% | OVCAR-8 ovarian 104% | OVCAR-5 ovarian 104% | OVCAR-4 ovarian 114% | SK-OV-3 ovarian 109% | IGROV1 ovarian 104% | OVCAR-3 ovarian 104% | HS 578T breast 106% | T-47D breast 110%

COc1cc(C2=NN(c3ccccc3)C(c3cccc(Nc4ccnc5cc(C(F)(F)F)ccc45)c3)C2)cc(OC)c1OC (stereo unspecified)
inactive: RPMI-8226 leukemia 65.1% | OVCAR-8 ovarian 91.7% | OVCAR-5 ovarian 104% | OVCAR-4 ovarian 91% | SK-OV-3 ovarian 94.7% | IGROV1 ovarian 77.9% | HS 578T breast 99% | NCI/ADR-RES ovarian 80.9% | T-47D breast 76.5%

Cc1ccc(C2CC(c3ccc(Nc4nc(NCCO)nc(NCCO)n4)cc3)=NN2c2ccc(Cl)cc2)cc1 (stereo unspecified)
inactive: RPMI-8226 leukemia 47.5% | OVCAR-8 ovarian 66% | OVCAR-5 ovarian 99% | OVCAR-4 ovarian 63.9% | SK-OV-3 ovarian 98.6% | IGROV1 ovarian 82.6% | HS 578T breast 72.8% | NCI/ADR-RES ovarian 80.4% | T-47D breast 53.1%
